Results as given in PubChem BioAssay (NCATS).
Inconclusive results are not listed. For part of these data: Potency and affinity values are given separately. Active and inactive are the calls of the source.

Tests used:
[1] = Ebola virus entry assay, green channel fluorescence
[2] = Ebola virus entry assay, reporter ratio channel; AC50: Channel type: primary unless noted; outcome: Channel type: primary unless noted
[3] = Ebola virus entry assay, blue channel (ratio component)
[4] = High-throughput drug toxicity screening in the BPDCN cell line Cal-1 (AID 1224825); conditions: Cal-1 BPDCN cell viability, qHTS; at 45.8 µM (top of the series) unless noted
Procedure, shortened: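 Exponentially growing Cal-1 cells, 500 per well in phenol red-free RPMI with 10% FBS, were exposed to compounds for 48 h at 37 °C, 5% CO2. Viability was read by CellTiter-Glo luminescence and normalised to DMSO (100%) and 9.2 uM bortezomib (0%).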

[5] = qHTS assay for measurement of the activity of small molecule inhibitors on Zika virus induced Caspase-3 activity in human iPSC derived neural progenitor cells (hNPCs) (AID 1224857; active means well fitted inhibition curve with a large enough effect; further: nearly all actives have a fitted effect of over 65% in size); conditions: hNPCs ZIKV-induced caspase-3/7, Caspase-Glo luminescence, 6 h; series mostly up to 45.7 µM
Procedure, shortened: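 Percent inhibition of virus-induced caspase-3/7 luminescence (Caspase-Glo), scaled between uninfected cells and Zika-infected cells. hNPCs received compound 1 hr before ZIKV at 2 FFU/cell, with 6 hours infection at 37 C.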

[6] = Immunotoxin (HA22) sensitization/mitigation study. Vehicle arm (PBS) (AID 1159510); conditions: cancer cells viability with PBS vehicle (HA22 study); series mostly up to 46.1 µM; further: potency means the concentration at half of the fitted maximal effect
[7] = Ebola virus entry reporter assay, green channel fluorescence
[8] = Ebola virus entry cell assay, ratio channel
[9] = Immunotoxin (SS1P) sensitization/mitigation study. Vehicle arm (DMEM) (AID 1159513); conditions: cell viability with vehicle (DMEM); series mostly up to 46.1 µM

Cn1c(=O)c2[nH]c(Br)nc2n(C)c1=O
inactive: outcome [1] | outcome [2] | outcome [3]

Nc1ccc([N+](=O)[O-])c(C(F)(F)F)c1
inactive: outcome [1] | outcome [2] | outcome [3]

O=C(O)[C@@H](O)[C@H](O)[C@H](O)[C@@H](O)C(=O)O
inactive: outcome [1] | outcome [2] | outcome [3]

CS(=O)(=O)c1ccc([C@@H](O)[C@@H](CF)NC(=O)C(Cl)Cl)cc1
inactive: outcome [1] | outcome [2] | outcome [3]

COc1cnc(NS(=O)(=O)c2ccc(N)cc2)nc1
inactive: outcome [1] | outcome [2] | outcome [3]

COc1cc2nc(Cl)nc(N)c2cc1OC
inactive: outcome [1] | outcome [2] | outcome [3]

CN[C@@H]1[C@H](O)[C@H](NC)[C@H]2O[C@@]3(O)C(=O)C[C@@H](C)O[C@H]3O[C@@H]2[C@H]1O
inactive: outcome [1] | outcome [2] | outcome [3]

Cc1onc(-c2ccccc2)c1C(=O)Cl
inactive: outcome [1] | outcome [2] | outcome [3]

NS(=O)(=O)c1cc2c(cc1Cl)NC(CC1CCCC1)NS2(=O)=O (configuration not stated)
inactive: outcome [1] | outcome [2] | outcome [3]

CNCc1ccccc1
inactive: outcome [1] | outcome [2] | outcome [3]

CCOC(=O)Oc1ccc(CCNC(=O)[C@H](CCSC)NC(C)=O)cc1OC(=O)OCC
inactive: outcome [1] | outcome [2] | outcome [3]

CN1CCN(N)CC1
inactive: outcome [1] | outcome [2] | outcome [3]

CSCC[C@H](NC(=O)[C@H](Cc1c[nH]c2ccccc12)NC(=O)CCNC(=O)OC(C)(C)C)C(=O)N[C@@H](CC(=O)O)C(=O)N[C@@H](Cc1ccccc1)C(N)=O
inactive: outcome [1] | outcome [2] | outcome [3]

O=C(O)c1cc(=O)c2ccccc2o1
inactive: outcome [1] | outcome [2] | outcome [3]

CCCCCC[C@@H](CCC)C(=O)O
inactive: outcome [1] | outcome [2] | outcome [3]

Cc1c(NC(C)C)c(=O)n(-c2ccccc2)n1C
inactive: outcome [1] | outcome [2] | outcome [3]

CCCCC(CC)CNC(=O)CC(C)OC(=O)CCC(=O)O (configuration not stated)
inactive: outcome [1] | outcome [2] | outcome [3]

O=C(CCCl)NCCc1ccccc1
inactive: outcome [1] | outcome [2] | outcome [3]

Cc1ccc(Cl)c(Nc2ccccc2C(=O)O)c1Cl
inactive: outcome [1] | outcome [2] | outcome [3]

CN=C(NC#N)NCCSCc1csc(N=C(N)N)n1
inactive: outcome [1] | outcome [2] | outcome [3]

Nc1ccc(C(=O)Oc2ccccc2)c(O)c1
inactive: outcome [1] | outcome [2] | outcome [3]

NC[C@H]1O[C@H](O[C@H]2[C@H](O[C@@H]3O[C@H](CO)[C@@H](O)[C@H]3O)C(O)[C@H](N)C[C@@H]2N)[C@H](N)[C@@H](O)[C@@H]1O (some centres not stated)
inactive: outcome [1] | outcome [2] | outcome [3]

CCCCCN(CCCOC)C(=O)C(CCC(=O)O)NC(=O)c1ccc(Cl)c(Cl)c1 (configuration not stated)
inactive: outcome [1] | outcome [2] | outcome [3]

COc1ccc2cccc(CCNC(C)=O)c2c1
inactive: outcome [1] | outcome [2] | outcome [3]

Nc1ccc(O)cc1
inactive: outcome [1] | outcome [2] | outcome [3]

O=C1CC(c2ccc(Cl)cc2)CC(=O)N1
inactive: outcome [1] | outcome [2] | outcome [3]

Nc1ccc(S(=O)(=O)Nc2ccc(Cl)nn2)cc1
inactive: outcome [1] | outcome [2] | outcome [3]

CC(=O)Nc1ccc(OCC(O)CNC(C)C)cc1 (configuration not stated)
inactive: outcome [1] | outcome [2] | outcome [3]

Cc1ncc([N+](=O)[O-])n1CC(O)CCl (configuration not stated)
inactive: outcome [1] | outcome [2] | outcome [3]

Cc1c(I)c(=O)n(-c2ccccc2)n1C
inactive: outcome [1] | outcome [2] | outcome [3]

O=C(O)CCCC[C@@H]1SC[C@@H]2NC(=O)N[C@@H]21
inactive: outcome [1] | outcome [2] | outcome [3]

CC(C)(C)NCC(O)COc1ccccc1OCC1CCCO1 (configuration not stated)
inactive: outcome [1] | outcome [2] | outcome [3]

COCCCN1CCC(NC(=O)c2cc(Cl)c(N)c3c2OCC3)CC1
inactive: outcome [1] | outcome [2] | outcome [3]

CCn1nc(C(=O)O)c(=O)c2cc3c(cc21)OCO3
inactive: outcome [1] | outcome [2] | outcome [3]

COc1cc(OC)c(OC)cc1C=O
inactive: outcome [1] | outcome [2] | outcome [3] | outcome [5]
98.8%: viability (% of control) [4]

CCC(Cc1c(I)cc(I)c(N)c1I)C(=O)O (configuration not stated)
inactive: outcome [1] | outcome [2] | outcome [3]

CC(C)COC(=O)c1ccc(N)cc1
inactive: outcome [1] | outcome [2] | outcome [3]

CC(C(=O)O)c1ccc2c(c1)CC(=O)c1ccccc1S2 (configuration not stated)
inactive: outcome [1] | outcome [2] | outcome [3]

Cc1cc(=O)[nH]c(=S)[nH]1
inactive: outcome [1] | outcome [2] | outcome [3]

NC(=O)N[C@@H](CCC(=O)O)C(=O)O
inactive: outcome [1] | outcome [2] | outcome [3]

COc1cc2c(Nc3ccc(Br)cc3F)ncnc2cc1OCC1CCN(C)CC1
active: Potency [6] 20.9 µM
inactive: outcome [1] | outcome [2] | outcome [3]

CCOC(=O)c1ccc(O)cc1
inactive: outcome [1] | outcome [2] | outcome [3]

CCN1CCC[C@H]1CNC(=O)c1c(OC)ccc(Br)c1OC
inactive: outcome [1] | outcome [2] | outcome [3]

CC(=O)Oc1cc(C(C)C)c(OCCN(C)C)cc1C
inactive: outcome [1] | outcome [2] | outcome [3]

Cc1nc2ccc(CN(C)c3ccc(C(=O)N[C@@H](CCC(=O)O)C(=O)O)s3)cc2c(=O)[nH]1
inactive: outcome [1] | outcome [2] | outcome [3]

CC(=O)CC(c1ccc([N+](=O)[O-])cc1)c1c(O)c2ccccc2oc1=O (configuration not stated)
inactive: outcome [1] | outcome [2] | outcome [3]

OCCc1ccccc1
inactive: outcome [1] | outcome [2] | outcome [3]

Cn1c(=O)c2[nH]cnc2n(C)c1=O
inactive: outcome [1] | outcome [2] | outcome [3]

CN(C)C(=O)Oc1ccc[n+](C)c1
inactive: outcome [1] | outcome [2] | outcome [3]

COc1cc(OC)c(C(=O)CCCN2CCCC2)c(OC)c1
inactive: outcome [1] | outcome [2] | outcome [3]

O=C(CCCl)NCc1ccccc1
inactive: outcome [1] | outcome [2] | outcome [3]

CN1C(=O)COc2c(C(=O)NC3CN4CCC3CC4)cc(Cl)cc21 (configuration not stated)
inactive: outcome [1] | outcome [2] | outcome [3] | outcome [5]
120%: viability (% of control) [4]

CC[C@H]1OC(=O)[C@H](C)[C@@H](O[C@H]2C[C@@](C)(OC)[C@@H](O)[C@H](C)O2)[C@H](C)[C@@H](O[C@@H]2O[C@H](C)C[C@H](N(C)C)[C@@H]2O)[C@](C)(O)C[C@@H](C)CN(C)[C@H](C)[C@@H](O)[C@]1(C)O
active: AC50 [8] 2.51 µM
inactive: outcome [1] | outcome [2] inactive [Channel type: confirmation] | outcome [3] | outcome [7]

CCCc1nn(C)c2c(=O)[nH]c(-c3cc(S(=O)(=O)N4CCN(C)CC4)ccc3OCC)nc12
inactive: outcome [1] | outcome [2] | outcome [3] | Potency [6] | Potency [9]

O=C(NCCO[N+](=O)[O-])c1cccnc1
inactive: outcome [1] | outcome [2] | outcome [3]

Cc1cccc(C(=O)O)c1O
inactive: outcome [1] | outcome [2] | outcome [3]

Cc1cccn2c(=O)c(-c3nnn[nH]3)cnc12
inactive: outcome [1] | outcome [2] | outcome [3]

Oc1ccccc1-c1nnco1
inactive: outcome [1] | outcome [2] | outcome [3]

CC(=O)Nc1ncc([N+](=O)[O-])s1
inactive: outcome [1] | outcome [2] | outcome [3]

CCOC(N)=O
inactive: outcome [1] | outcome [2] | outcome [3]

C=CCN1C[C@H](C(=O)N(CCCN(C)C)C(=O)NCC)C[C@@H]2c3cccc4[nH]cc(c34)C[C@H]21
inactive: outcome [1] | outcome [2] | outcome [3]
active: AC50 [8] 15.8 µM

C[N+](C)(CCOc1ccccc1)Cc1cccs1
inactive: outcome [1] | outcome [2] | outcome [3]

CCCCCC(C)N (configuration not stated)
inactive: outcome [1] | outcome [2] | outcome [3]

C[C@]12CCC(=O)C=C1CC[C@@H]1[C@H]3CC[C@](C)(O)[C@@]3(C)CC[C@@H]12
93.9% [at 92.2 µM]: viability (% of control) [4]
inactive: outcome [1] | outcome [2] | outcome [3] | outcome [5]

CN1C(=O)CCS(=O)(=O)C1c1ccc(Cl)cc1 (configuration not stated)
112%: viability (% of control) [4]

CCC1(c2ccc(N)cc2)CCC(=O)NC1=O (configuration not stated)
111%: viability (% of control) [4]

[N-]=[N+]=CC(=O)OC[C@H](N)C(=O)O
inactive: outcome [1] | outcome [2] | outcome [3] | outcome [5]

C[C@H](N)C(=O)c1ccccc1
inactive: outcome [1] | outcome [2] | outcome [3] | outcome [5]

CC(Cc1ccccc1)NCCn1cnc2c1c(=O)n(C)c(=O)n2C (configuration not stated)
inactive: outcome [1] | outcome [2] | outcome [3] | outcome [5]

CN1CCC(O)(c2ccc(F)cc2)C(C(=O)c2ccc(F)cc2)C1 (configuration not stated)
inactive: outcome [1] | outcome [2] | outcome [3] | outcome [5]

CCCCCCC(=O)CCCCCC/C=C/C[C@@H](O)[C@H](O)[C@@](N)(CO)C(=O)O
inactive: outcome [1] | outcome [2] | outcome [3] | outcome [5]

CC(C)(C)NCC(O)c1cc(Cl)c(N)c(C(F)(F)F)c1 (configuration not stated)
inactive: outcome [1] | outcome [2] | outcome [3] | outcome [5]

COc1ccc2c3c1O[C@H]1[C@H](O)CC[C@H]4[C@@H](C2)N(C)CC[C@@]341
inactive: outcome [1] | outcome [2] | outcome [3] | outcome [5]

CN1CC[C@]23c4c5ccc(O)c4O[C@H]2[C@@H](O)CC[C@H]3[C@H]1C5
inactive: outcome [1] | outcome [2] | outcome [3] | outcome [5]

COc1c2c(cc3c1OCO3)CCN(C)C2
inactive: outcome [1] | outcome [2] | outcome [3] | outcome [5]

C=CCC1(C(C)CC)C(=O)NC(=O)NC1=O (configuration not stated)
inactive: outcome [1] | outcome [2] | outcome [3] | outcome [5]

CCN[C@@H](C)Cc1ccccc1
inactive: outcome [1] | outcome [2] | outcome [3] | outcome [5]

COP(=S)(OC)Oc1cc(Cl)c(Cl)cc1Cl
inactive: outcome [1] | outcome [2] | outcome [3] | outcome [5]

COC1CC(=C(c2cccs2)c2cccs2)C[N+](C)(C)C1 (configuration not stated)
inactive: outcome [1] | outcome [2] | outcome [3] | outcome [5]

Nc1nc(N)nc(NC2CC2)n1
inactive: outcome [1] | outcome [2] | outcome [3] | outcome [5]

CCCCCCCCCC(=O)O[C@H]1CC[C@H]2[C@@H]3CCC4=CC(=O)CC[C@@H]4[C@H]3CC[C@]12C
inactive: outcome [1] | outcome [2] | outcome [3] | outcome [5]

O=C1c2ccccc2C(=O)C1C(=O)C(c1ccccc1)c1ccccc1
inactive: outcome [1] | outcome [2] | outcome [3] | outcome [5]

C[C@]12CCC(=O)C=C1CC[C@@H]1[C@@H]2CC[C@@]2(C)[C@H]1CC[C@]2(C)O
inactive: outcome [1] | outcome [2] | outcome [3] | outcome [5]

CCC1(c2ccccc2)C(=O)N(COC)C(=O)N(COC)C1=O
inactive: outcome [1] | outcome [2] | outcome [3] | outcome [5]

CC(C)NC(C)C
inactive: outcome [1] | outcome [2] | outcome [3] | outcome [5]
